NS1 function inh = influenza NS1 inhibition. Potency, µM (series often up to 46.1 µM). 270,000 tested, 0.4% active; calls by dose curve; further: actives are rising curves; nearly all actives have a fitted effect of over 50% in size
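Recovery from NS1-induced slow growth read by OD600 in budding yeast switched to galactose assay medium (pH 6.0, -URA) at 1:100 dilution. Compound 23 nl per well; the matching strain lacking NS1 serves as control.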
Shiga toxin inh = Shiga toxin inhibition | Vero cells, Shiga toxin protein synthesis inhibition reporter | 290,000 tested, 9.2% active | inhibition, % at 38.7 µM | AID 2315; in the data active means inhibition mostly above about 28%, no sharp cut-off; inactive means mostly below about 43%
Pf growth 96h = P. falciparum growth inhibition at 96 hour, primary screen for plastid delayed-death inhibitors | P. falciparum luciferase reporter growth, 96 h | Potency, µM (doses to about 28.7 µM), usual class: inhibitors | 320,000 tested, 6.9% active | AID 504834
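Cell-based qHTS: luciferase-tagged P. falciparum in erythrocytes (2% hematocrit, 0.05% parasitemia final) incubated with compounds for 96 hours, 37 C, 5% CO2; luciferase detection reagent then added and luminescence measured.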
Pf growth 48h = P. falciparum growth inhibition at 48 hours (one generation); P. falciparum luciferase growth in erythrocytes, 48 h; Potency, µM (top dose mostly 28.7 µM), hits mostly inhibitors; 310,000 tested, 5.9% active
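Here the parasites carry a stable luciferase gene and grow inside erythrocytes in Albumax-based RPMI medium with compound for one erythrocytic cycle. Activity is scored as loss of luminescent signal.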
Cycloheximide cs = counter-screen hit for Shiga toxin inhibitors, cycloheximide | cell reporter, cycloheximide protein synthesis inhibition counterscreen | max response, % | 300,000 tested, 12% active; in the data active means max response mostly above about 13%, no sharp cut-off; inactive means mostly below about 14%; further: read at 38.3 µM for the half of the compounds with a filed dose
Sm TGR inh = inhibitors of Schistosoma mansoni thioredoxin glutathione reductase. Q962Y6. purified TGR, DTNB reduction, TNB absorbance 405 nm. Potency, µM (doses to about 114 µM), most hits filed as inhibitors. 360,000 tested, 3% active. AID 485364; further: nearly all actives have a fitted effect of over 60% in size
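Kinetic colorimetric format: TGR-catalysed, NADPH-driven DTNB reduction monitored via TNB absorbance. Enzyme dispensed at 20 nM; compound exposure 15 min at room temperature before reaction start.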
Of the large screens only hits and unclear results are named; the others gave an inactive call. A selection: hits, their analogues and other compounds. The true share with any hit is near 21%. Unless noted, the call rests on the fitted dose curve; in most records, active means well fitted curve in the direction sought with a large enough effect; inconclusive means small, poorly fitted or top-dose-only effect, or another doubt; inactive means no such curve, though single readings can be large; an effect the other way counts as inactive or inconclusive.

CC(=O)Cc1cc(O)c2ccccc2c1OC(=O)c1ccc(Br)cc1	Pf growth 96h 5.9µM, Pf growth 48h 2.9µM
c1ccc2sc(-c3ccncc3)nc2c1	Shiga toxin inh 50.8, Cycloheximide cs 44.2
COc1ccc(N(CCCN2C(=O)c3cccc4cccc(c34)C2=O)C(=O)c2cccc(OC)c2)cc1	NS1 function inh inconclusive, Pf growth 96h inconclusive, Pf growth 48h inconclusive
CC(CC(=O)N1CCN(c2ccccc2)CC1)S(=O)(=O)c1ccc2c(c1)NC(=O)CO2 (stereo not given)	Pf growth 96h 5.9µM
Cc1ccccc1-c1nc(-c2ccc(NC(=O)c3ccc(Br)o3)cc2)no1	Shiga toxin inh 57, Pf growth 96h inconclusive, Cycloheximide cs 27
O=C(NCc1ccco1)C(=O)NCC1OCCN1C(=O)c1ccc(Cl)cc1 (stereo not given)	Sm TGR inh 17.8µM
CN(c1ccccc1)S(=O)(=O)c1cccc(C(=O)OCC(=O)NCc2ccco2)c1	Pf growth 96h inconclusive, Sm TGR inh 56.2µM (no result: NS1 function inh)
CCOC(=O)C1=C(COC(=O)/C=C/c2ccc(C)o2)NC(=O)NC1C (stereo not given)	Pf growth 96h inconclusive, Pf growth 48h inconclusive, Sm TGR inh 22µM (no result: NS1 function inh, Shiga toxin inh, Cycloheximide cs)
COc1ccc(NC(=O)CN2C(=O)NC(C)(C3CC3)C2=O)cc1S(=O)(=O)N1CCOCC1 (stereo not given)	none (no result: NS1 function inh, Shiga toxin inh, Cycloheximide cs)
COC(=O)Cc1c(C)c2cc3c(c(C)c2oc1=O)OCN(CCc1ccc(OC)cc1)C3	none (no result: NS1 function inh, Shiga toxin inh, Pf growth 96h, Pf growth 48h, Cycloheximide cs)
CCC(=O)Nc1ccc(Cl)c(-c2nc3ncccc3o2)c1	none (no result: Shiga toxin inh)
CCC1CN(S(=O)(=O)c2cc(-c3cc(C)no3)ccc2C)c2cc(Cl)ccc2O1 (stereo not given)	none (no result: NS1 function inh, Shiga toxin inh, Pf growth 96h, Pf growth 48h, Cycloheximide cs)
O=C(Nc1ccc(Nc2ccncc2)cc1)c1ccc([N+](=O)[O-])cc1	Pf growth 96h 1.7µM, Pf growth 48h 2.6µM
O=C(CSc1ccccc1)N1CCc2ccccc21	Shiga toxin inh 93, Cycloheximide cs 31 (no result: Pf growth 96h)
COCc1ccc(-c2c(-c3cc(OC)cc(OC)c3)oc(=O)c3cc(OC)c(OC)cc23)cc1	Pf growth 96h inconclusive, Pf growth 48h inconclusive (no result: NS1 function inh, Shiga toxin inh, Cycloheximide cs)
COc1ccc(S(=O)(=O)N(C)c2ccc(C(=O)Nc3ccccc3C(=O)N3CCOCC3)cc2)cc1OC	Pf growth 96h inconclusive, Pf growth 48h 12µM
Cc1c(/C=C/C(=O)c2ccc(O)cc2)cnn1C	Shiga toxin inh 49, Cycloheximide cs 19
CCOC(=O)Nc1ccc2c(c1)N(C(=O)CCN1CCN3CCCC3C1)c1ccccc1CC2 (stereo not given)	Pf growth 96h 14.7µM
CC1CCN(c2nc(N(C)c3ccccc3)nc(N)c2[N+](=O)[O-])CC1	Pf growth 48h inconclusive, Cycloheximide cs 11
CCOC(=O)c1c(NC(=O)c2nn(CC)cc2Br)c(C#N)cn1-c1ccccc1	Pf growth 48h 9.3µM
Cc1c(NC(=O)C(C)OC(=O)CC2Sc3ccccc3NC2=O)c(=O)n(-c2ccccc2)n1C (stereo not given)	Pf growth 96h inconclusive, Cycloheximide cs 13
Cc1nn2c(COc3ccc(NC(=O)C(C)C)cc3)nnc2c2ccccc12	Pf growth 48h inconclusive (no result: NS1 function inh)
COc1cc(/C=N/N2CCOCC2)ccc1OC(=O)c1ccco1	none (no result: NS1 function inh)
O=C(Nc1nc2ccccc2s1)c1ccc(OCC2CCCO2)cc1 (stereo not given)	Shiga toxin inh 81.9, Cycloheximide cs 18.2
Cc1c(C(=O)NC2CCCc3ccccc32)oc2ccc(S(=O)(=O)N3CCCC3)cc12 (stereo not given)	Pf growth 48h inconclusive (no result: Pf growth 96h)
Cc1nn(-c2ccccc2)c(N)c1N=Nc1ccc(Cl)cc1	Shiga toxin inh 102.0, Cycloheximide cs 29.2
Cc1cccc(C(=O)NN/C=C/C(=O)c2ccccc2)c1	Shiga toxin inh 56, Cycloheximide cs 31
CC/C(=N\NC(=O)c1c(C)nc2ccccn12)c1ccccc1	Pf growth 96h inconclusive
COc1ccccc1C(=O)C1CCCN(C(=O)Nc2ccccc2F)C1 (stereo not given)	Shiga toxin inh 73.2, Pf growth 96h inconclusive, Cycloheximide cs 27.9
Cc1cc(NC(=O)c2cc(-c3ccco3)on2)n(-c2ccccc2)n1	none
CC(=O)Nc1cccc(OCC(=O)Nc2ccc(F)cc2)c1	Cycloheximide cs 15
Cc1ccc(NS(=O)(=O)c2ccc3[nH]c(=O)[nH]c3c2)cc1	Pf growth 48h inconclusive
CN(C)c1ccc(S(=O)(=O)NCC(=O)N2CCN(c3ccccc3)CC2)cc1[N+](=O)[O-]	Pf growth 96h inconclusive, Pf growth 48h inconclusive (no result: NS1 function inh, Shiga toxin inh, Cycloheximide cs)
CCN(C(=O)C1CCN(S(=O)(=O)c2ccc3c(c2)CCCN3C(C)=O)CC1)c1cccc(C)c1	none (no result: NS1 function inh, Shiga toxin inh, Pf growth 96h, Pf growth 48h, Cycloheximide cs)
Cc1cc(NC(=O)CCC(=O)N(c2ccccc2)C(C(=O)NC2CCCC2)c2ccccc2C)no1 (stereo not given)	Pf growth 96h inconclusive, Pf growth 48h 13.1µM
